# APP transl inh: inhibitors of APP translation via 5'UTR reporter, primary screen, APP 5'UTR luciferase, SH-SY5Y cells; SH-SY5Y APP 5'UTR-luciferase reporter, luminescence; inhibition, % at 2 µM; actives 0.82% (n = 190,000); AID 1285, 2008;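 active = inhibition above a set limit, derived from the sample mean plus 3 SD, cut at about 45% in these data; inconclusive = one replicate passes the limit while the other fails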
# BaF3 parental: parental Ba/F3 cell viability inhibition, counter-screen for JAK2V617F inhibitor project, murine pro-B, CellTiter-Glo luminescence; CellTiter-Glo ATP luminescence; inhibition, % at 5.6 µM; actives 1.1% (n = 220,000); AID 1486, 2009;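 active = inhibition above a per-campaign cutoff, the mean inhibition of all tested compounds plus 3 SD, cut at about 27% in these data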;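 note: 0% = DMSO wells and 100% = JAK Inhibitor I control wells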
# Ba/F3 V617F tox: reduced viability of JAK2V617F-dependent Ba/F3 cells, primary screen, JAK2V617F inhibitor project, cell-based, Ba/F3 EpoR-JAK2V617F, luminescence. ATP luminescence. inhibition, % at 5.6 µM. actives 1.1% (n = 220,000). AID 1446, 2008;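 active = inhibition above the campaign mean plus 3 SD over all tested compounds, cut at about 24% in these data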;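 note: cytokine-independent growth of Ba/F3 cells driven by EpoR plus mutant JAK2; 0% = DMSO-treated cells and 100% = JAK inhibitor I control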
# aSyn 5UTR inh: MLPCN primary screen, SNCA 5' untranslated region; AID 1813, 2009; actives 0.82% (n = 300,000); alpha-synuclein 5'UTR reporter, inhibitor activity; inhibition, % (tested at 7.5 µM); in the data active = inhibition above about 60%; inconclusive = no clear call, values can overlap the other calls;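 note: H4 neuroglioblastoma cells stably carrying SNCA 5'UTR luciferase fusion; 0% = DMSO wells and 100% = positive control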
# KLF5 inh: KLF5 expression inhibitors, primary screen, DLD-1 cells, luminescence | DLD-1 KLF5 promoter-luciferase reporter | inhibition, % at 5 µM | actives 0.23% (n = 290,000) | AID 1700, 2009;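 active = inhibition above a per-plate limit of that plate's mean compound inhibition plus 3 SD, cut at about 60% in these data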;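 note: 0% = DMSO wells and 100% = LY294002 at 200 µM; higher means less KLF5 promoter-driven luciferase light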
# IEC-6 tox-1: cytotoxicity in IEC-6 intestinal epithelial cells, primary screen, cytotoxicity control for KLF5 inhibitor project, cell-based, luminescence; IEC-6 cytotoxicity, luminescence viability; inhibition, % at 5 µM; actives 0.78% (n = 290,000); AID 1825, 2009;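 note: 0% = plate median of test compound wells and 100% = cytotoxic reference compound wells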
# KLF5 confirm: KLF5 expression inhibitors, confirmation, DLD-1 cells, luminescence; actives 79% (n = 610); DLD-1 KLF5 promoter firefly luciferase reporter; inhibition, % at 4 µM; AID 1834, 2009; shares compounds with KLF5 inh;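 active = inhibition above a set limit taken from the earlier primary screen, cut at about 63% in these data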;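 note: 0% = DMSO wells and 100% = LY294002 at 200 µM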
# IEC-6 tox-2: cytotoxicity in rat IEC-6 cells, cytotoxicity control for KLF5 inhibitor project, cell-based, luminescence, triplicate | shares compounds with KLF5 inh | IEC-6 rat intestinal cells, viability luminescence | inhibition, % at 4 µM | actives 56% (n = 610); in the data active = inhibition above about 23%;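 note: cells exposed to compounds for 48 hours before viability read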
# IEC-6 cytotox cf: cytotoxic compounds in IEC-6 epithelial cells, confirmation, cytotoxicity control, cell-based, luminescence; shares compounds with IEC-6 tox-1; IEC-6 rat intestinal epithelial viability; inhibition, % at 5 µM; actives 63% (n = 1,900);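 note: 0% = vehicle and 100% = reference cytotoxic drug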
# An asterisk follows results filed as active; ? = inconclusive; / = no result given. Most compounds without a hit are left out; they make up all but 2.1% or so of the library. Cut-off read from the data, not from the text of the source, unless noted: active = inhibition above about 22%; inactive = the rest.
SMILES,APP transl inh,BaF3 parental,Ba/F3 V617F tox,aSyn 5UTR inh,KLF5 inh,IEC-6 tox-1,KLF5 confirm,IEC-6 tox-2,IEC-6 cytotox cf
O=C(NCc1nnc(SCC(=O)N2CCN(c3ccccc3)CC2)o1)c1ccc(F)cc1,/,/,/,-19,-6,3,/,/,/
Cc1ccc(COC(=O)c2cc([N+](=O)[O-])ccc2N2CCOCC2)cc1,/,/,/,68*,83*,87*,84*,74*,61*
COc1ccc(C)cc1Nc1c2c(nc3ccccc13)CCC2,/,/,/,68*,62*,88*,87*,70*,55*
NS(=O)(=O)c1cnccc1NCCc1ccccc1,/,/,/,-9,/,/,/,/,/
N#CC(C#N)=C(Nc1ccc(F)cc1)SCc1cccc(Br)c1,1,13,20,?,65*,30*,68*,28*,41*
O=C(O)CCCCCNC(=O)Cn1nnc2ccccc2c1=O,/,3,-2,-19,-7,3,/,/,/
COc1ccc(C2C(O)C(c3c[nH]c4ccccc34)=NN2C(=O)CCl)cc1 (stereo unspecified),/,/,/,108*,102*,102*,99*,101*,100*
COc1ccc(C(NC(=O)C(C)C)c2ccc3cccnc3c2O)cc1 (stereo unspecified),/,54*,74*,79*,85*,22*,87*,52*,66*
COc1cc2c(c(OC)c1OC)-c1ccc(OC)c(=O)cc1C(NC(C)=O)CC2 (stereo unspecified),/,/,/,75*,71*,94*,88*,82*,80*
O=C(CSc1nnc2ccc(-c3ccncc3)nn12)c1cccs1,-14,5,3,15,63*,0,-15,-6,/
FC(F)(F)c1ccc2c(c1)[nH]c(=S)n2C1CC1,2,3,3,8,16,6,/,/,/
CC(C)c1c(C(=O)N/N=C/c2ccc3c(c2)OCO3)nnn1-c1nonc1N,/,/,/,-34,-40,-1,/,/,/
CCN(Cc1cc2ccccc2[nH]c1=O)C(=O)c1cccc([N+](=O)[O-])c1,/,2,-2,20,-4,0,/,/,/
CCn1c(SCC(=O)NCc2ccco2)nc2ccccc2c1=O,12,5,0,2,-1,4,/,/,/
CCOc1ccc(S(=O)(=O)NCc2ccccn2)cc1NC(=O)c1ccccc1F,/,/,/,76*,70*,88*,81*,55*,58*
CCOC(=O)c1sc(-c2ccccn2)nc1C,-67,4,-4,-125,-15,-2,/,/,/
C/C(=N\NC(=O)c1c(C)nc2ccccn12)c1ccc(O)cc1O,/,/,/,84*,69*,28*,84*,39*,36*
C/C(=N\NC(=O)c1n[nH]c2c1CCC2)c1cccs1,/,73*,72*,107*,75*,81*,71*,3,17
COCCOC(=O)c1[nH]c2c(c1C)C(=O)CC(c1cccs1)C2 (stereo unspecified),85*,75*,74*,64*,71*,79*,73*,59*,55*
O=C(Oc1ccc(/C=N/Nc2nc(N3CCCCC3)nc(N3CCCCC3)n2)cc1)c1ccco1,-11,4,1,-1,-43,-2,/,/,/
COc1ccc2c(c1)C(C)=CC(C)(C)N2S(=O)(=O)c1ccc(NC(C)=O)cc1,/,/,/,71*,81*,90*,88*,59*,57*
Clc1ccc2nc(-c3ccc4c(c3)OCO4)cn2c1,-158,15,4,57,15,21,/,/,/
COc1cccc(-c2nc(CS(=O)(=O)CC(=O)Nc3cc(F)ccc3F)c(C)o2)c1,/,/,/,17,-12,3,/,/,/
O=C(c1ccc(NS(=O)(=O)c2ccccc2)cc1)N1CCOCC1,/,/,/,-12,-10,2,/,/,/
COc1cccc(N2CCN(C(=O)c3ccc(CS(=O)c4ccc(C)cc4)o3)CC2)c1 (stereo unspecified),/,/,/,97*,74*,85*,92*,85*,59*
SMILES,APP transl inh,BaF3 parental,Ba/F3 V617F tox,aSyn 5UTR inh,KLF5 inh,IEC-6 tox-1,KLF5 confirm,IEC-6 tox-2,IEC-6 cytotox cf
CC(=O)Nc1ccc(S(=O)(=O)NC2CC2)cc1,/,/,/,-5,-55,-3,/,/,/
Cc1noc(C)c1S(=O)(=O)N1CCC(C(=O)NCCCN2CC(C)CC(C)C2)CC1 (stereo unspecified),6,5,2,20,-14,1,/,/,/
O=C(Nc1ccncc1)Nc1cccc(C(F)(F)F)c1,/,/,/,-1,-14,-1,/,/,/
CCN(c1cccc(C)c1)S(=O)(=O)c1ccc(-c2cc(C)no2)s1,/,/,/,26,72*,67*,59,37*,37*
COc1ccccc1C(NC(C)=O)c1cc(Cl)c2cccnc2c1O (stereo unspecified),/,/,/,67*,73*,61*,71*,81*,43*
CCCCC(=O)NC(c1ccccc1OC)c1ccc2cccnc2c1O (stereo unspecified),/,38*,47*,101*,76*,24*,94*,48*,57*
Oc1c(C(Nc2nccs2)c2ccc(C(F)(F)F)cc2)ccc2cccnc12 (stereo unspecified),66*,54*,60*,55,62*,44*,84*,57*,62*
O=C(/C=C/c1cccs1)N1CCC2(CC1)Oc1ccc(Cl)cc1C(=O)C21CC(c2ccccc2)=NO1 (stereo unspecified),/,/,/,19,/,/,/,/,/
COc1cc(-c2noc(C)c2-c2ccc(N(C)C)nc2)cc(OC)c1OC,/,/,/,47,76*,93*,85*,82*,59*
CCOc1ccccc1C1CC(=O)Nc2cc3c(cc21)OCO3 (stereo unspecified),90*,75*,79*,66*,74*,83*,91*,65*,57*
O=C(NC1CCCCC1)c1cccnc1Sc1ccccc1,/,/,/,35,-18,0,/,/,/
O=C(OC1Cn2c(=O)ccc(=O)n2C1)c1ccccc1,-17,7,-2,15,-28,5,/,/,/
CCOc1ccc2c(c1)C(C)=CC(C)(C)N2S(=O)(=O)c1ccc(NC(C)=O)cc1,/,/,/,70*,73*,92*,89*,71*,72*
O=C(Nc1ccc(Cl)cc1)Nc1cccc(C(=O)O)c1,-1,12,-1,42,66*,-7,72*,3,/

# Screening data from PubChem BioAssay.
